# Test results from PubChem BioAssay (NCI).
# Values joined by “and” are separate entries in the source; they are usually repeats but may differ in a detail not shown here. Equal entries are not always repeated. This is part of a sample that, as a whole, favours compounds with a hit. Of some 83,000 tested, about 20% had one in any assay.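 Percent growth is the endpoint: 0 to 100 indicates growth inhibition (40 means 60% inhibition), 0 means no net growth, and negative values indicate cell death.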 Active and inactive are the calls of the source. Rule for the calls: active = growth percent below 10; inactive = the rest.
# Tested on: MDA-MB-468 breast
# Assay: NCI-60 one-dose screen, 48 h (100 = growth as untreated, 0 = no growth, -100 = all killed)
compound,measurement,setting,value
COc1ccc2nc(C)cc(Nc3ccc(Cl)cc3)c2c1,growth,10 µM unless noted,87.2% (inactive)
O=C(Nc1c(Cl)cc(Cl)cc1Cl)ON=C1CCCCC1,growth,10 µM unless noted,96.7% (inactive)
O=S(=O)(Nc1ccc(Cl)c(F)c1)c1ccc(-c2cnc(C3CC3)o2)cc1,growth,10 µM unless noted,-25.4% (active)
COc1ccc2c(c1)cn1c3ccc(O)cc3[nH]c(=O)c21,growth,10 µM unless noted,-6.77% (active)
c1ccc(-c2c(-c3ccccc3)[n+](Cc3ccc4ccccc4c3)c(-c3ccccc3)n2Cc2ccc3ccccc3c2)cc1,growth,10 µM unless noted,-76.4% (active)
CNc1ccc(-c2cc(=O)oc3ccc(Cl)cc23)cc1,growth,10 µM unless noted,39.5% (inactive)
CCCCCCCCCC1=NC(C)(C)CN1C(C)(C)CO,growth,10 µM unless noted,70.3% (inactive)
O=C(C(=Cc1ccccc1)C(=O)c1ccccc1)c1ccccc1,growth,10 µM unless noted,63.4% (inactive) and 89.4% (inactive)
Nc1nc(N)c2c(n1)NC(c1ccc(Cl)cc1)CC(c1ccc(Nc3nc(NCCO)nc(Nc4ccc(Cl)cc4)n3)cc1)=N2 (stereo unspecified),growth,10 µM unless noted,-29% (active)
NC(=O)NCCCC(N)C(=O)O (stereo unspecified),growth,10 µM unless noted,107% (inactive)
CCC/C(=N/NC(N)=O)c1ccco1,growth,10 µM unless noted,102% (inactive)
COc1ccc(-c2nc3ccc(Cc4ccc5nc(-c6ccc(OC)cc6)[nH]c5c4)cc3[nH]2)cc1,growth,10 µM unless noted,-20.2% (active)
C=C1C(=O)O[C@H]2[C@H]1CC/C(COC(=O)CCCCCCC(=O)OC/C1=C/CC[C@@]3(C)O[C@H]3[C@H]3OC(=O)C(=C)[C@@H]3CC1)=C\CC[C@@]1(C)O[C@@H]21,growth,10 µM unless noted,-23.9% (active)
Cc1ccc(-c2csc(N(C(=O)N3CCN(c4cc5c(cc4F)c(=O)c(C(=O)O)cn5C4CC4)CC3)c3ccccc3)n2)cc1,growth,10 µM unless noted,-6.73% (active)
COc1cc2c(cc1OC(C)=O)C(=O)CCCC2,growth,10 µM unless noted,76.8% (inactive)
CC/C=C\C[C@H](O)C/C=C1/C(=O)C=C[C@@H]1C/C=C\CCCC(=O)O,growth,10 µM unless noted,28.7% (inactive)
COc1ccc(NC(=O)n2nc(/C=C\c3ccc(O)c(OC)c3)cc2/C=C\c2ccc(O)c(OC)c2)cc1,growth,10 µM unless noted,34.7% (inactive)
C[C@@H]1CC[C@@H]2[C@@H]1[C@H](OC(=O)/C=C/c1ccccc1)[C@]1(C3CCCCC3)C[C@@H](NC(=O)CO)[C@@]2(C)O1,growth,10 µM unless noted,115% (inactive)
CC(Nc1c(C#N)cnc2ccc(-c3cncc(-c4n[nH]c(=O)o4)c3)cc12)c1ccccc1 (stereo unspecified),growth,10 µM unless noted,-41.7% (active)
O=C(Nc1ccc(-n2ccc3c(NC(=O)c4ccccc4)ncnc32)cc1)Nc1ccc(Cl)c(C(F)(F)F)c1,growth,10 µM unless noted,-56.3% (active)
Cc1ccc2nc3c(cc2c1)CSc1nnc(-c2ccc[nH]c2=S)n1N3,growth,10 µM unless noted,111% (inactive)
O=C(Cn1cc(CN2CCN(c3ccnc4cc(Cl)ccc34)CC2)nn1)Nc1cccc([N+](=O)[O-])c1,growth,10 µM unless noted,92.8% (inactive)
ClCc1cccc(CSc2ncnc3c2ncn3Cc2cccc(CCl)c2)c1,growth,10 µM unless noted,-89.3% (active)
Cc1cc(OCCO)cc(C)c1Cl,growth,10 µM unless noted,124% (inactive)
O=C1/C(=C/c2ccc(F)cc2)COc2ccc(O)c(O)c21,growth,10 µM unless noted,-2.42% (active)
COc1ccc(Nc2ncccc2C(=O)NCc2cn(Cc3cccc(Oc4ccccc4)c3)nn2)cc1,growth,10 µM unless noted,4.17% (active)
COc1ccc(-c2nn(-c3cccc(NC(=O)c4ccc5c(c4)OCCO5)c3)cc2-c2ccncc2)cc1Cl,growth,10 µM unless noted,26.2% (inactive)
COc1ccc2[nH]cc(C3(c4c[nH]c5ccc(OC)cc45)C(=O)Nc4ccc(F)cc43)c2c1,growth,10 µM unless noted,96.9% (inactive)
FC(F)(F)c1ccc2c(c1)n1cnnc1c1nncn21,growth,10 µM unless noted,105% (inactive)
COc1cccc(CNC(=O)c2cccc(C3CC(=O)c4c(cc(OC)c(OC)c4OC)O3)c2)c1 (stereo unspecified),growth,10 µM unless noted,20.5% (inactive)
O=[N+]([O-])c1ccc(O)c(-c2nc3ccccc3s2)c1,growth,10 µM unless noted,63.5% (inactive)
CCOc1nc(-c2ccccc2)cc2c(O)c(C(=O)O)[nH]c(=O)c12,growth,10 µM unless noted,96.2% (inactive)
Nc1nc(N)c2c(ccc3c2ccn3Cc2cccc([N+](=O)[O-])c2)n1,growth,10 µM unless noted,-84.7% (active)
CCCOC(=O)N[C@H]1CCc2cc(OC)c(OC)c(OC)c2-c2ccc(SC)c(=O)cc21,growth,10 µM unless noted,-16.8% (active)
CCOc1ccccc1CN1CCc2nc3cc(C(C)(C)C)[nH]n3c(=O)c2C1,growth,10 µM unless noted,105% (inactive)
Cc1nc2ccc(C(=O)NCc3cc(C(=O)O)c(C)o3)cc2nc1C,growth,10 µM unless noted,98.7% (inactive)
COc1ccc(Cl)cc1C(=O)NCCc1ccc(S(=O)(=O)NC(=O)NC2CCCCC2)cc1,growth,10 µM,103% (inactive) and 118% (inactive)
same,growth,100 µM,63.2% (inactive)
O=C(O)c1c(Cl)c(Cl)c(Cl)c(Cl)c1-c1c2cc(I)c(=O)c(I)c-2oc2c(I)c(O)c(I)cc12,growth,10 µM,115% (inactive) and 111% (inactive) and 77.5% (inactive)
same,growth,100 µM,-39.6% (active)
CC#C[C@]1(O)CC[C@H]2[C@@H]3CCC4=CC(=O)CCC4=C3[C@@H](c3ccc4c(c3)OCO4)C[C@@]21C,growth,10 µM,66.6% (inactive)
same,growth,100 µM,-15.2% (active)
Fc1ccc(-c2cc3nc(C(Cl)Cl)nc(-c4ccc(Cl)cc4)n3n2)cc1,growth,10 µM unless noted,-76.3% (active)
CS/C(=C\c1ccc(C(=O)c2ccc(C)cc2)n1C)S(C)=O (stereo unspecified),growth,10 µM,86.1% (inactive)
same,growth,100 µM,30.8% (inactive)
CC(=O)/C=C/c1ccc(N(C)Cc2ccc(C(C)(C)C)cc2)cc1,growth,10 µM,86% (inactive)
same,growth,100 µM,-71.8% (active)
CC(=O)/C=C/c1ccc(OCc2ccc(Cl)cc2)cc1,growth,10 µM,109% (inactive)
same,growth,100 µM,1.46% (active)
CC(C)(C)c1cc(NC(=O)Cc2ccc(-c3cnc4cc(-c5cnn(CCN6CCOCC6)c5)ccc4n3)cc2)no1,growth,10 µM,22.2% (inactive)
same,growth,30 µM,-1.53% (active)
COc1ccc(C(=O)/C=C/c2ccc(OCc3ccc(Cl)cc3)cc2)cc1OC,growth,10 µM,83.3% (inactive)
same,growth,100 µM,27.8% (inactive)
CCCCCCCCCCCCCCCc1ccc(Cl)c(O)c1Cl (tested in a mixture with another compound),growth,0.25 µM,8.94% (active)
same,growth,10 µM,103% (inactive)
O=C(Nc1cccc(Br)c1)Oc1cccc2cccnc12,growth,10 µM,103% (inactive)
same,growth,100 µM,-8.71% (active)
COc1ccc(-c2cscc2N)cc1,growth,10 µM,96.4% (inactive)
same,growth,100 µM,38.7% (inactive)
O=C(O)c1sccc1O,growth,10 µM,76.3% (inactive)
same,growth,100 µM,10.8% (inactive)
N#C/C(=C\c1ccc(Br)cc1)n1nnc2cccc(F)c21,growth,10 µM unless noted,-0.554% (active)
Cc1[nH]c(-c2nc3ccccc3[nH]2)c(C)c1C(=O)NC(C)C1CCCCC1 (stereo unspecified),growth,10 µM,59.8% (inactive)
same,growth,100 µM,-87.1% (active)
CC1(C)OB(c2ccc(Cn3cc(F)c(=O)[nH]c3=O)cc2)OC1(C)C,growth,10 µM,105% (inactive)
same,growth,50 µM,13% (inactive)
CN1CCn2c(c(Sc3ccc(C(=O)NO)cc3)c3ccccc32)C1=O,growth,10 µM unless noted,-39.2% (active)
O=C(/C=C/c1cccc(Oc2ccc(Cl)cc2)c1)c1ccccc1,growth,10 µM,110% (inactive)
same,growth,100 µM,-36.3% (active)
O=C(Nc1c(Cl)cccc1Cl)Oc1cccc2cccnc12,growth,10 µM,19.5% (inactive)
same,growth,100 µM,-0.346% (active)
O=c1ccn2c(n1)OC1CC2OC1COC(c1ccccc1)(c1ccccc1)c1ccccc1 (stereo unspecified),growth,10 µM,102% (inactive)
same,growth,100 µM,56.9% (inactive)
CCCCCCCC/C=C\CCCCCCCCOc1ccc(CC(=O)NCC[N+](C)(C)C)cc1,growth,10 µM unless noted,60.1% (inactive)
COc1ccc(C(=O)/C=C/c2ccc(OCc3cccc(C(F)(F)F)c3)c(OC)c2)cc1OC,growth,10 µM,68.9% (inactive)
same,growth,100 µM,-2.26% (active)
CCN(Cc1ccccc1)c1ccc(/C=C2\COc3ccccc3C2=O)cc1,growth,10 µM,118% (inactive)
same,growth,100 µM,7.2% (active)
CC(=O)/C=C/c1ccc(N(CCO)Cc2ccc(C(C)(C)C)cc2)cc1,growth,10 µM,73.8% (inactive)
same,growth,100 µM,-71% (active)
COc1cccc2c1C(=O)c1c(O)c3c(c(O)c1C2=O)C[C@@](O)(C(=O)CO)C[C@@H]3OC1CC(N)C(O)C(C)O1 (stereo partly specified),growth,0.0025 µM,95.2% (inactive)
same,growth,2.5 µM,10.4% (inactive)
COCCC[C@H]1O[C@@](O)([C@H](C)[C@@H]2CC(OC)C(O)/C=C(C)/C=C(C)/C=C(\C)C(OC3O[C@@H](C)[C@H](O)C(O)[C@@H]3O)C(C)/C=C(C)/C=C(OC)/C=C(\C)C(=O)O2)C(OC)C(O)[C@]1(C)O[C@H]1C[C@@H](O)[C@H](O[C@H]2C[C@](C)(O)[C@H](O)C(C)O2)C(C)O1 (stereo partly specified),growth,10 µM unless noted,9.61% (active)
O=C(N/N=C/c1ccc(F)cc1)c1ccccc1Nc1cccc(C(F)(F)F)c1,growth,10 µM unless noted,83.9% (inactive)
CC(=O)/C=C/c1ccc(OCc2ccc(C(C)(C)C)cc2)cc1,growth,10 µM,47.7% (inactive)
same,growth,100 µM,-0.894% (active)
CN(C)CCNc1ncc(F)c(-c2cnc3cc(-c4cnn(C)c4)ccn23)n1,growth,0.005 µM,103% (inactive)
same,growth,30 µM,84.5% (inactive)
O=c1[nH]cc(F)c(=O)[nH]1,growth,10 µM,64.4% (inactive)
same,growth,50 µM,58.6% (inactive)
CCc1ccccc1-n1c(N)c(C#N)c(-c2ccc(OC)c(OC)c2)c(C#N)c1=O,growth,10 µM,107% (inactive)
same,growth,100 µM,47.4% (inactive)
CC(=O)O[C@H]1C(=O)[C@@]2(C)[C@H]([C@H](OC(=O)c3ccccc3)[C@]3(O)C[C@H](OC(=O)[C@H](O)[C@@H](NC(=O)c4ccccc4)c4ccccc4)C(C)=C1C3(C)C)[C@]1(OC(C)=O)CO[C@@H]1C[C@@H]2O,growth,2.5 µM,-25.5% (active)
same,growth,5 µM,-21.9% (active)
same,growth,10 µM,-19.1% (active)
CC(CCCC(=O)O)c1ccoc1 (stereo unspecified),growth,10 µM unless noted,119% (inactive)
CN(C)C(=O)c1ccc(SC(=S)NCc2ccccc2)cc1,growth,10 µM,93.9% (inactive)
same,growth,100 µM,-27.4% (active)
O=[N+]([O-])c1ccc(-c2nc(-c3ccccc3)c(-c3ccccc3)n2-c2ccccc2)cc1,growth,10 µM unless noted,2.29% (active)
Cc1nc2ncnc(Cl)c2[nH]1,growth,10 µM unless noted,105% (inactive)
CC(=O)C1=NN(c2ccc(Cl)cc2)C(=O)CN1C,growth,10 µM unless noted,102% (inactive)
CNC(=O)c1cc(Oc2ccc(CC(=O)Nc3cc(C(C)(C)C)nn3C)cc2)ccn1,growth,1 µM,28.7% (inactive)
same,growth,10 µM,2.05% (active)
same,growth,30 µM,19.7% (inactive)
O=c1ccn(C2CC(O)C(COC(c3ccccc3)(c3ccccc3)c3ccccc3)O2)c(=O)[nH]1 (stereo unspecified),growth,10 µM,101% (inactive)
same,growth,100 µM,41.5% (inactive)
